# An excerpt weighted towards active compounds, which were near 6.5% of everything screened.
# HCMV inh – blocks human cytomegalovirus replication; activity change, negative = inhibition, % at 57.5 µM; HFF cells, HCMV-luciferase reporter, 72 h; hits give low values; 410,000 tested, 4.5% active; in the data active = activity change below about -60%; inconclusive = no clear call, values can overlap the other calls; inactive = above about -39%
#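 After 16 h attachment at 37C, HFF cells received test compound and HCMV-luciferase (1 PFU/cell); reporter luminescence read 72 h later, data normalized against buffer-only and known inhibitor Salinomycin.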
# VACV mCherry inh – vaccinia inhibition (mCherry reporter) | Vaccinia virus mCherry reporter infection, fluorescence | Potency, µM (titrated, usually from 36.5 µM), inactives show at the highest dose activity change, negative = inhibition, most hits filed as inhibitors | 310,000 tested, 0.63% active; calls by dose curve; tested in A549 cells; also: potency is read from the fitted curve at half-maximal effect; nearly all actives have a fitted effect of over 35% in size
# Marburg entry inh – Marburg virus entry inhibition | Marburg virus pseudotyped entry inhibition, cell reporter | Potency, µM (highest dose often 37.8 µM), without a hit: at the top dose activity change, negative = inhibition, actives largely listed as inhibitors | 300,000 tested, 1.8% active; calls by dose curve; tested in HEK293 cells; also: potency is read from the fitted curve at half-maximal effect
# Lassa entry inh – blocks Lassa virus binding to or entry into cells | Lassa virus pseudotype entry inhibition, cell reporter | AID 540256 | 300,000 tested, 1.2% active | Potency, µM (titrated, usually from 37.9 µM), without a hit: top-dose activity change, negative = inhibition, hits mostly inhibitors; calls by dose curve; tested in HEK293 cells; also: potency is read from the fitted curve at half-maximal effect; nearly all actives have a fitted effect of over 50% in size
# Vaccinia Venus – inhibitors of vaccinia virus (Venus reporter); Vaccinia virus Venus reporter expression, fluorescence; AID 720580; Potency, µM (titrated, usually from 36.5 µM), for the others: at the top dose activity change, negative = inhibition, most hits filed as inhibitors; 330,000 tested, 0.46% active; calls by dose curve; tested in A549 cells; also: potency is read from the fitted curve at half-maximal effect; nearly all actives have a fitted effect of over 30% in size
# FMDV inh – blocks foot and mouth disease virus | FMDV antiviral cell-based qHTS | Potency, µM (top dose mostly 57.9 µM), for the others: at the top dose activity change, negative = inhibition, hits mostly inhibitors | 410,000 tested, 1.2% active | AID 1159524; calls by dose curve; tested in HEK293T cells; also: read-out not given here; potency is read from the fitted curve at half-maximal effect; nearly all actives have a fitted effect of over 45% in size
# The depositor's hits bear a star; i = inactive; ? = inconclusive; . = not tested or not shown; + = active, no number; ! = not active in a repeat; [ ] = dose if it differs, or a comment. % is scaled to controls: 0 for no effect and ±100 for the full control effect.
SMILES,HCMV inh,VACV mCherry inh,Marburg entry inh,Lassa entry inh,Vaccinia Venus,FMDV inh
CCOC(=O)c1c(C)[nH]c(C(=O)C(C)Sc2ccc(Cl)cc2)c1C (stereo not given),75,-12%[1.46 µM],?,?,7.1µM*,21%
CCN(C(=O)Cn1c(=O)n(-c2ccccc2)c(=O)c2ccc(C(=O)NCc3ccc4c(c3)OCO4)cc21)c1cccc(C)c1,-13,-12%,?,-14%[46.1 µM],-15%,24%
CN1c2ccccc2C(C)(C)C12C=Nc1c(cc(N3CCOCC3)c3ccccc13)O2 (stereo not given),-74*,-15%,?,?,-18%,?
O=C(NCC1CCCO1)c1ccc2c(c1)N(Cc1ccccc1)C(=O)CS2 (stereo not given),-74*,.,.,.,.,-18%
C[C@]12c3[nH]c4ccccc4c3CCN1C(=O)C(CC(=O)NCC13CC4CC(CC(C4)C1)C3)C[C@@H]2C(=O)N1CCCCC1 (stereo not given in full),-76*,?,.,.,-29%,-22%
CCN(CC)c1cc(C)c2cc(NC(=O)c3ccccc3F)ccc2n1,-80*,.,-4%,.,.,-9%
O=C1CC(c2ccccc2)CC(O)=C1C=Nc1ccccc1O (stereo not given),-75*,?,.,.,?,31%
COc1ccc(Nc2ncnc3sc(-c4ccccc4)cc23)cc1OC,-62*,i,?,?,-21%,0%
COc1ccc(/C=N\NC(=O)c2cccc([N+](=O)[O-])c2)cc1Cn1cc([N+](=O)[O-])cn1,-35,.,.,.,.,.
O=C1CCCCC1CCS(=O)(=O)NCc1ccccc1 (stereo not given),1,.,.,.,.,.
COc1cccc(CN2CCC(c3nnc(SCC4CCCO4)n3C)CC2)c1O (stereo not given),.,-12%,.,.,-8%,-5%
c1ccc(CN=C2NN=C(c3cc4ccccc4o3)CS2)cc1,-1,-14%,?,?,-10%,0%
OC(c1cccnc1)c1ccc2c(c1)CN(Cc1cccc3c1OCO3)CCO2 (stereo not given),.,-1%,.,.,-10%,0%
COc1c2ccccc2nc2occc12,.,i,.,.,-13%,-2%
Cc1ccc(-n2c(-c3ccco3)nc3c(cnn3-c3ccc(C)cc3)c2=O)cc1,-6,-18%,?,?,-23%,28µM*!
Cc1ccccc1NC1=C(Cl)C(=O)OC1NC(=O)c1ccccc1 (stereo not given),-82*,i,21%,15%,-4%,.
O=c1[nH]c(CSc2ncccn2)nc2c1cnn2-c1ccccc1,62,-18%,12%,3%,-5%,-14%
Cc1occc1C(=O)Nc1cccc(-c2nc(CNC(=O)c3cccc(C#CC(C)(C)O)c3)c(C)o2)c1,.,?,.,.,?,20µM*
N/C(=N\NC(=O)Nc1ccccc1)c1ccccn1,60,i[7.34 µM],?,-24%,-1%[7.34 µM],47%
O=C(N/N=C(\c1ccccc1)c1ccccn1)c1ccccc1Cl,-114*,2.5µM*,?,?,?,?
O=S(=O)(c1cccc(-c2csc(-c3cccnc3)n2)c1)N1CCOCC1,?,-12%,-11%[46.1 µM],-23%,-10%,-9%
Cc1ccc(C)n1C1C(=O)N(Cc2ccc(C(C)C)cc2)c2ccccc21 (stereo not given),18,.,.,.,.,.
CN(C)c1ccc(N=Cc2cccc3ccccc23)cc1,.,37%,.,.,5%,.
Cc1csc(Cn2c(CN(C)C)nc3ccccc3c2=O)n1,-1,-6%,8%,4%,0%,-2%
Cc1cc(C)c(C)c(S(=O)(=O)NCc2ccncc2)c1C,-68*,-8%,?,?,-8%,20%
SMILES,HCMV inh,VACV mCherry inh,Marburg entry inh,Lassa entry inh,Vaccinia Venus,FMDV inh
O=C(CCCCCN1C(=O)CCC1=O)Nc1ccc(Cl)c(C(F)(F)F)c1,-64*,-28%,1%,-32%[14.3 µM],-20%,?
CCCCCCCCCCCCCCCC[N+](C)(C)CCl,?,-17%,15%,7%,?,-21%
N#Cc1cc2c(nc1SCC(=O)Nc1cccc(C(F)(F)F)c1)C1CCN2CC1,?,-28%,-9%[46.1 µM],-36%[46.1 µM],-23%,2%
CC[n+]1c(C=C2C=C(C)OC(C)=C2)sc2ccccc21,-98*,-29%,?,5µM*,79%,?
COc1ccc(C(=O)Nc2ccccc2N2CCCCC2)cc1[N+](=O)[O-],-63*,.,.,.,.,?
NS(=O)(=O)c1ccc(N/N=C/c2ccccc2C(=O)O)c([N+](=O)[O-])c1,-24,6%,-16%[46.1 µM],4%,-8%,-3%
CCCC(C(=O)Nc1cccc(S(=O)(=O)N2CCCC2)c1)c1ccccc1 (stereo not given),?,?,?,7.1µM*,-14%,-3%
Nc1nc(N)c2c(ccc3c2ccn3Cc2cccc([N+](=O)[O-])c2)n1,-99*,0.35µM*,.,.,11µM*,?
Cc1ccc(CSc2ncc(Cl)c(C(=O)Nc3nnc(C)s3)n2)cc1,15,-1%,2%[46.1 µM],20%[46.1 µM],4%,23%
COc1ccccc1C1C2=C(CC(C)(C)CC2=O)N(CC(=O)O)C2=C1C(=O)CC(C)(C)C2,2,.,.,.,.,5%
Clc1ccc(C(c2ccc(Cl)cc2)n2cc[n+](CC(OCc3ccc(Cl)cc3Cl)c3ccc(Cl)cc3Cl)c2)cc1 (stereo not given),-99*,?,13µM*,.,11µM*,?
Cc1ccc(-c2csc(N(CCO)CCCn3c(C(F)(F)F)nc4ccccc43)n2)cc1,-64*,-30%,.,.,?,?
Cc1ccc(S(=O)(=O)N2CCN(Cc3ccc4c(c3)OCO4)CC2)cc1,1,-8%,.,?,2%,-16%
Cc1ccccc1NC(=O)c1ccc(N/N=C/c2ccccc2O)c([N+](=O)[O-])c1,-84*,-19%,1%,4%,-8%,4%
CN(C)c1ccc(C=c2c3ccccc3n3c2cc(-c2ccc(Cl)cc2)[n+]3C)cc1,-99*,7%,?,?,50%,?
COc1ccc(CC(=O)NCCS(=O)(=O)N2CCN(c3ccccc3OC)CC2)cc1,-27,-6%,?,?,-26%,-15%
O=C(c1ccccc1)c1c2c(cc3sc4ccccc4[n+]13)-c1cccc3cccc-2c13,-103*,171%,?,15µM*,256%,40µM*
COc1cc(C(CC(=O)NCc2ccc(F)cc2)N2Cc3ccccc3C2=O)cc(OC)c1OC (stereo not given),17,-14%,.,-11%[46.1 µM],-6%,40%
CCCCCCCC[n+]1c(C)n(-c2ccccc2)c2ccc(NC(C)=O)cc21,-77*,-6%,?,7.1µM*,-7%,?

# Screening data as filed in PubChem BioAssay.
